Assay results taken from PubChem BioAssay (NCI).
This is part of a sample that, as a whole, favours compounds with a hit. Of some 83,000 tested, about 20% had one in any assay.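 Testing used 96-well plates and a 48-hour single-concentration exposure. Example: -40 means 40% of the starting cells died.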 The source made the active and inactive calls. Rule for the calls: active = growth percent below 10; inactive = the rest.

Experiments:
Test in all cases: NCI-60 one-dose screen, 48 h (100 = growth as untreated, 0 = no growth, -100 = all killed)
Settings in all cases: 10 µM unless noted
[1] = tested on: SR leukemia
[2] = tested on: RPMI-8226 leukemia
[3] = tested on: OVCAR-8 ovarian
[4] = tested on: OVCAR-5 ovarian
[5] = tested on: OVCAR-4 ovarian
[6] = tested on: SK-OV-3 ovarian
[7] = tested on: IGROV1 ovarian
[8] = tested on: OVCAR-3 ovarian
[9] = tested on: HS 578T breast
[10] = tested on: NCI/ADR-RES ovarian

Measured: growth

COc1cc(C2CC(c3ccc(C(F)(F)F)cc3)=Nc3c(N)nc(N)nc3N2)ccc1Oc1nc(Nc2ccc(F)cc2)nc(N(C)C)n1 (stereo not given)
active: [1] -25.2%
inactive: [2] 24.3% | [3] 46.9% | [4] 89.1% | [5] 37.1% | [6] 90.8% | [7] 39.8% | [8] 76.1% | [9] 48.9% | [10] 37%

Nc1cc2ccccc2c(=O)n1NC(=O)c1ccc(Br)cc1
inactive: [1] 72.5% | [2] 92.1% | [3] 98.6% | [4] 97.8% | [5] 91% | [6] 115% | [7] 101% | [8] 79.2% | [9] 102% | [10] 93%

COc1cc(/C=N/NC(=O)c2ccc(OCc3nc4ccc(Cl)cc4[nH]3)cc2)cc(OC)c1OC
inactive: [1] 33% | [3] 34.5% | [4] 76.3% | [5] 67.1% | [6] 97.7% | [7] 43.1% | [8] 55.7% | [9] 58.3% | [10] 80.6%
active: [2] 2.76%

CN(C)c1ccc(/C=C/c2n(Cc3ccc4ccccc4c3)c3ccccc3[n+]2Cc2ccc3ccccc3c2)cc1
active: [1] -29.3% | [2] -36.7% | [3] -31.3% | [4] -97.6% | [5] -79% | [6] -80.3% | [7] -75.9% | [8] -45.2% | [9] -46.3% | [10] -80.7%

C#CCN(C)CCCOc1ccc(N(CC)C(=O)c2cc(C(C)C)c(O)cc2O)cc1Cl
active: [1] -34.3% | [2] -33.5% | [3] 2.93% | [6] 7.75% | [7] 0.38% | [9] 9.36% | [10] -33.1%
inactive: [4] 19.7% | [5] 26.1% | [8] 20.6%

N/C(=N\c1nc2ccccc2s1)NC(=O)Nc1ccccc1F
active: [6] -1.47% | [8] 7.03% | [9] 7.56% | [10] -14.8%
inactive: [1] 20.8% | [2] 15.8% | [3] 10.6% | [4] 31.4% | [5] 49.6% | [7] 37.5%

COc1ccc(N=Nc2c(N)nn3c(-c4ccc(OC)c(OC)c4)ccnc23)cc1
inactive: [1] 77.7% | [2] 65.6% | [3] 78.8% | [4] 87.1% | [5] 95.5% | [6] 56.4% | [7] 95.4% | [8] 109% | [9] 98.4% | [10] 79.2%

COc1ccc2c(c1)N=c1c-2cc2c(O)[nH]c(=S)n2c1=O
inactive: [1] 21.7% | [2] 62.6% | [3] 53.2% | [4] 53.5% | [5] 86.9% | [6] 53.3% | [7] 50% | [8] 33.8% | [9] 21.5% | [10] 26.7%

COc1ccccc1/C=C/c1cccc(NC(=S)NCCCCN(C)C)c1
active: [1] -30.5% | [2] -6.58% | [3] -58.5% | [4] -92.3% | [5] -79.7% | [6] -72.9% | [7] -82.4% | [8] -48.8% | [9] -24.2% | [10] -62.6%

COc1cc(-c2ccc3ncnc(N4CCc5ccc(Cl)cc54)c3c2)cnc1Cl
inactive: [1] 12.3% | [3] 37.1% | [4] 34.7% | [5] 33.3% | [6] 17.4% | [8] 29.2% | [9] 23.5% | [10] 26.6%
active: [2] -4.08% | [7] -44.4%

COc1ccc(N=Nc2c(N)nn3c(N)c(C#N)c(-c4ccccc4)nc23)cc1
active: [3] 8.3% | [5] -13.4% | [8] -6.99% | [9] -0.615% | [10] 6.35%
inactive: [1] 73.8% | [2] 13.8% | [4] 72.8% | [6] 13.1% | [7] 20.8%

CCCSc1nnc(-c2sc3nc4ccccc4n3c2C)o1
inactive: [1] 107% | [2] 97.7% | [3] 107% | [4] 111% | [5] 104% | [6] 121% | [7] 107% | [8] 117% | [9] 109% | [10] 98.7%

CC(Nc1ncnc2ccc(-c3ccc4oc(N)nc4c3)cc12)c1ccccc1 (stereo not given)
inactive: [4] 25.4%
active: [1] -53.7% | [2] -17.9% | [3] -40.7% | [5] -85.8% | [6] -22.2% | [7] -77.5% | [8] -19.5% | [9] -31.7% | [10] -18.7%

Nc1nc2cc(-c3ccc4ncnc(NCc5ccccc5)c4c3)ccc2o1
active: [1] -44.9% | [3] 2.26% | [5] -75.2% | [6] -5.93% | [7] -68.5% | [8] -31.5% | [9] -34.8% | [10] 2.3%
inactive: [2] 10.6% | [4] 22.1%

COc1cccc(NC(=O)c2ccc(NC(=O)CCl)s2)c1
inactive: [3] 10.2% | [4] 47.3% | [5] 94.6% | [8] 35.8% | [9] 65.9% | [10] 22.5%
active: [1] -0.752% | [2] -22.9% | [6] -1.99% | [7] -13.4%

COc1ccc(N=Nc2c(N)nn3c(-c4ccc5c(c4)C=S=C5)ccnc23)cc1
inactive: [1] 33.9% | [3] 28.8% | [4] 80.4% | [5] 24.3% | [6] 68.7% | [7] 27% | [8] 48.4% | [9] 24.7%
active: [2] 9.87% | [10] 3.61%

CCCn1c(NC(=O)c2cccc(C(N)=O)c2)nc2ccc(CN3CCCCC3)cc21
inactive: [1] 31.4% | [2] 85.2% | [3] 107% | [4] 83.3% | [5] 98.5% | [6] 85.9% | [7] 72.4% | [8] 112% | [9] 111% | [10] 111%

Nc1ccc(-c2ccc3ncnc(N4CCc5cc(F)c(Cl)cc54)c3c2)cn1
inactive: [3] 42.5% | [4] 20.6% | [5] 34.6% | [10] 30%
active: [1] 0.174% | [2] 6.22% | [6] 1.92% | [7] -46% | [8] 4.61% | [9] -15.8%

COc1c2c(cc3c1C(CCc1ccccc1)N(C)CC3)OCO2 (stereo not given)
active: [1] -9.93% | [2] -15.5% | [6] -6.7% | [7] -4.07% | [8] 3.16% | [10] 1.62%
inactive: [3] 16.9% | [4] 16.2% | [5] 29.2% | [9] 11%

COc1cc(CNC(=O)C[C@H](C)CCC=C(C)C)ccc1OCc1cn(-c2ccc(Cl)cc2Cl)nn1
inactive: [1] 79.8% | [2] 90.7% | [3] 29.3% | [4] 91.7% | [5] 49.7% | [6] 26.1% | [7] 72.3% | [8] 101% | [9] 48.4% | [10] 32.9%

N/C(=N\c1nc2ccc([N+](=O)[O-])cc2s1)NC(=O)Nc1ccccc1Cl
active: [3] 6.87% | [5] -26.5% | [8] -52.8%
inactive: [1] 23.6% | [2] 60.7% | [4] 38.2% | [6] 24.2% | [7] 55.8% | [9] 59.7% | [10] 37.6%

COc1ccc2c(c1)C(Sc1ccc(Br)cc1)c1c(nc(N)c(C#N)c1N)O2 (stereo not given)
inactive: [1] 46.5% | [2] 87.1% | [3] 87% | [4] 113% | [5] 92.4% | [6] 98.1% | [7] 59.1% | [8] 114% | [9] 88.8% | [10] 86.5%

Cc1ccc(C(=O)Nc2cc(-n3cnc(F)c3)cc(C(F)(F)F)c2)cc1C#Cc1cnc2cccnn12
inactive: [1] 18.6% | [2] 33.1% | [3] 66.8% | [4] 68.3% | [5] 77.4% | [6] 114% | [7] 71.5% | [8] 119% | [9] 35.8% | [10] 57.2%

Fc1ccc(Nc2nnc(-c3c[nH]c4ccccc34)o2)cc1
inactive: [1] 70.4% | [2] 24.7% | [3] 85.5% | [4] 105% | [5] 81.1% | [6] 83.6% | [7] 50.8% | [8] 107% | [9] 82% | [10] 74.6%

O=C(Cc1c(-c2ccccc2[N+](=O)[O-])n(-c2ncnc3c2c(-c2ccccc2)c(-c2ccccc2)n3Cc2ccccc2)[nH]c1=O)c1ccc(Cl)c(Cl)c1
inactive: [1] 14.2% | [3] 25.5% | [4] 55.1% | [5] 19.2% | [6] 39.3% | [7] 25.2% | [8] 14.2% | [9] 22% | [10] 50.7%
active: [2] -3.03%

COc1ccc(N=Nc2c(N)nn3c(N)c(C#N)c(-c4ccc(C)cc4)nc23)cc1
inactive: [1] 44.6% | [3] 66.3% | [4] 99.9% | [5] 53.2% | [6] 90.2% | [7] 33.5% | [8] 15.2% | [9] 27.7% | [10] 62.2%
active: [2] 3.4%

CC[C@@]12CC(C(=O)OC)=C3Nc4cc5c(cc4[C@@]34CCN(C[C@H]3O[C@H]31)[C@@H]24)[C@@H]1[C@H](O5)[C@@H](O)[C@@]2(CC)CC(C(=O)OC)=C3Nc4cc(O)ccc4[C@@]34CCN1[C@@H]24
active: [1] -29.6% | [2] -9.59% | [3] 2.33% | [4] -74.7% | [5] -39% | [6] -32.4% | [7] -65.8% | [8] -15.7% | [9] 6.27% | [10] 6.74%
